Potency and affinity values are given separately. The source made the active and inactive calls. Entries that show only a call come without a potency. No rule for the calls is given here.
Key:
[1] = toxicity toward HepG2 liver cells – cell-based, plate reader, cherry-pick, antagonist series, cytotoxicity control, dose response (AID 743416)
[2] = target: Melanocortin receptor 4 (Homo sapiens) (UniProt P32245); test: blockade of melanocortin 4 receptor signaling – cell-based, plate reader, cherry pick, counter-screen for LGR2 antagonist project, dose response (AID 743444)

## Cc1ccc(C)c(S(=O)(=O)N(C(=O)c2ccncc2)c2ccc(OC(=O)c3ccncc3)cc2)c1
[1]
  outcome: inactive

## CN(C)S(=O)(=O)c1cccc(NC(=O)COc2ccccc2C(=O)Nc2ccccc2)c1
[1]
  outcome: inactive

## CC(=O)N1CCCCN2[C@H](CO)[C@H](c3ccc(-c4cccc(C)c4)cc3)[C@@H]2C1
[1]
  outcome: inactive

## CC(=O)c1ccc(NC(=O)c2noc3c2CCC3)cc1
[1]
  outcome: inactive

## O=C(Nc1ccc(NC(=O)c2ccco2)nc1)c1ccco1
[1]
  outcome: inactive

## Cc1ccnc(NC(=O)CCC(=O)c2cccs2)c1
[1]
  outcome: inactive

## C[C@H]1CCCCO[C@@H](CN(C)C(=O)Nc2ccc(F)cc2)[C@@H](C)CN([C@@H](C)CO)C(=O)c2cc(NC(=O)C3CCCCC3)ccc2O1
[1]
  outcome: inactive

## CCCc1nc(SCC(=O)N2CCC(Cc3ccccc3)CC2)c2c(=O)n(C)c(=O)n(C)c2n1
[1]
  outcome: inactive

## O=C1CC(c2ccc3c(c2)OCO3)Sc2nc3ccccc3n21 (configuration not stated)
[1]
  outcome: inactive

## O=C(Nc1ccc(Cl)cc1Cl)c1ccc2c(c1)OCCO2
[1]
  outcome: inactive

## COc1ccccc1N/C=C/c1onc(C)c1[N+](=O)[O-]
[1]
  outcome: inactive

## Cc1cccc(-c2ccc([C@H]3[C@@H](CO)N4CCCCN(C(=O)c5ccncc5)C[C@@H]34)cc2)c1
[1]
  outcome: inactive

## COc1cc(SC)ccc1C(=O)Nc1nc(C)cs1
[1]
  outcome: inactive

## O=C(Cc1ccncc1)NCC[C@H]1CC[C@H](NC(=O)C2CCCC2)[C@H](CO)O1
[1]
  outcome: inactive

## N#C[C@@H]1[C@H](c2ccc(C#CC3CCCCC3)cc2)[C@@H](CO)N1C(=O)c1cccc(F)c1
[1]
  outcome: inactive

## Cc1cccc(-c2ccc([C@H]3[C@@H](CO)N4CCCCN(C(=O)c5ccc6c(c5)OCO6)C[C@@H]34)cc2)c1
[1]
  outcome: inactive

## Cc1cnc(NC(=O)COc2ccccc2Cl)s1
[1]
  outcome: inactive

## Cc1ccc(-n2[nH]c(=O)c(-c3ccccn3)c2C)cc1
[1]
  outcome: inactive

## COc1ccc(NC(=O)N(C)C[C@@H]2OCCCC[C@H](C)Oc3ccc(NC(=O)C4CCCCC4)cc3C(=O)N([C@H](C)CO)C[C@@H]2C)cc1
[1]
  outcome: inactive
[2]
  outcome: inactive

## NCC[C@H]1CC[C@H](NS(=O)(=O)Cc2ccccc2)[C@@H](CO)O1
[1]
  outcome: inactive
[2]
  outcome: inactive

## Cc1csc(NC(=O)c2ccc(N3CCCC3=O)cc2)n1
[1]
  outcome: inactive

## O=c1[nH]c(CSc2ccccn2)nc2c1oc1ccccc12
[1]
  outcome: inactive

## COc1cccc(NC(=O)Nc2cccc(C(=O)O)c2)c1
[1]
  outcome: inactive

## C[C@H](CO)N1C[C@H](C)[C@H](CN(C)C(=O)Nc2cccc3ccccc23)OCCCC[C@H](C)Oc2ccc(NC(=O)C3CCCCC3)cc2C1=O
[1]
  outcome: inactive
[2]
  outcome: inactive

## CO[C@@H]1CN(C)C(=O)c2cc(NC(C)=O)ccc2OC[C@@H](C)N(Cc2ccc(F)cc2)C[C@@H]1C
[1]
  outcome: inactive

## O=C(C[C@@H]1C[C@H]2c3cc(NC(=O)c4ccc5c(c4)OCO5)ccc3O[C@H]2[C@@H](CO)O1)NCc1ccc(Oc2ccccc2)cc1
[2]
  outcome: inactive

## N#C[C@@H]1[C@H](c2ccc(C#Cc3ccccc3F)cc2)[C@@H](CO)N1C(=O)C1CC1
[1]
  outcome: inactive

## C[C@@H]1CN([C@@H](C)CO)S(=O)(=O)c2ccc(C3=CCCC3)cc2O[C@H]1CN(C)C(=O)c1ccccc1
[1]
  outcome: inactive
[2]
  outcome: inactive

## CCCCc1ccc(NC(=O)c2cnccn2)cc1
[1]
  outcome: inactive

## Cn1nnnc1Sc1ncnc2scc(-c3ccccc3C(F)(F)F)c12
[1]
  outcome: inactive
[2]
  outcome: inactive

## CC(=O)N1CCc2cc(S(=O)(=O)C(C)CC(=O)NCc3ccco3)ccc21 (configuration not stated)
[1]
  outcome: inactive
[2]
  outcome: inactive

## C[C@H](CO)N1C[C@H](C)[C@H](CN(C)C(=O)CN2CCOCC2)Oc2ncc(C#CCN(C)C)cc2C1=O
[1]
  outcome: inactive
[2]
  outcome: inactive

## C[C@H]1CCCCO[C@@H](CN(C)C(=O)Nc2ccc3c(c2)OCO3)[C@@H](C)CN([C@@H](C)CO)C(=O)c2cc(NC(=O)NC3CCCCC3)ccc2O1
[1]
  outcome: inactive
[2]
  outcome: inactive

## COc1ccc2[nH]c3c(c2c1)CCN1C(=O)N([C@@H](C)C(=O)NCc2ccc(C)cc2)C(=O)[C@]31C
[1]
  outcome: inactive
[2]
  outcome: inactive

## C[C@H](CO)N1C[C@H](C)[C@H](CN(C)C(=O)Nc2ccccc2)OCCCC[C@H](C)Oc2ccc(NC(=O)CCC(F)(F)F)cc2C1=O
[1]
  outcome: inactive
[2]
  outcome: inactive

## N#C[C@@H]1[C@H](c2ccc(C#CC3CCCCC3)cc2)[C@@H](CO)N1S(=O)(=O)c1ccccc1
[1]
  outcome: inactive

## CC[C@H](CO)Oc1cc(NCc2ccc(Cl)c(Cl)c2)c2ncn(C(C)C)c2c1
[1]
  outcome: inactive
[2]
  outcome: inactive

## O=C(Nc1ccc(N2CCN(C(=O)c3ccccc3)CC2)cc1)c1cc2ccccc2o1
[2]
  outcome: inactive

## O=c1cc(-c2c(F)c(F)c(F)c(F)c2F)oc2ccccc12
[1]
  outcome: inactive
[2]
  outcome: inactive

## CCC(=O)N(C)C[C@H]1Oc2cc(C#CCC(C)C)ccc2S(=O)(=O)N([C@H](C)CO)C[C@@H]1C
[1]
  outcome: inactive
[2]
  outcome: inactive

## C[C@H](CO)N1C[C@H](C)[C@H](CN(C)C(=O)Nc2ccc(C(F)(F)F)cc2)OCCCC[C@H](C)Oc2ccc(NC(=O)CCC(F)(F)F)cc2C1=O
[1]
  outcome: inactive
[2]
  outcome: inactive

## Cc1ccc(-n2cc(CN(C)Cc3nccn3C)c(-c3cccc(C)c3)n2)cc1
[1]
  outcome: inactive
[2]
  outcome: inactive

## COCC(=O)N[C@@H]1CC[C@@H](CC(=O)NCc2ccccc2OC)O[C@@H]1CO
[1]
  outcome: inactive
[2]
  outcome: inactive

## CCOc1ccc(-n2cc(-c3ccccc3)c3c(N4CCOCC4)ncnc32)cc1
[1]
  outcome: inactive

## C[C@H](CO)N1C[C@H](C)[C@H](CN(C)C(=O)Nc2ccc(F)cc2)OCCCC[C@H](C)Oc2ccc(NC(=O)Nc3ccc(F)cc3)cc2C1=O
[1]
  outcome: inactive
[2]
  outcome: inactive

## C[C@H](CO)N1C[C@H](C)[C@@H](CN(C)C(=O)Nc2ccc3c(c2)OCO3)Oc2c(cccc2N(C)C)C1=O
[1]
  outcome: inactive
[2]
  outcome: inactive

## C[C@H](CO)N1C[C@H](C)[C@H](CN(C)C(=O)Nc2ccccc2)OCCCC[C@H](C)Oc2ccc(NC(=O)C3CCCCC3)cc2C1=O
[1]
  outcome: inactive
[2]
  outcome: inactive

## C[C@H](CO)N1C[C@H](C)[C@H](CN(C)C(=O)Nc2ccccc2)OCCCC[C@H](C)Oc2ccc(NC(=O)Nc3ccccc3)cc2C1=O
[1]
  outcome: inactive
[2]
  outcome: inactive

## COc1ccc(-c2cc(-c3nnc(COC(=O)C4CC4)o3)c3ccccc3n2)cc1OC
[1]
  outcome: inactive
[2]
  outcome: inactive

## O=C(Nc1ccc(N2CCOCC2)c(S(=O)(=O)Nc2ccccc2Cl)c1)c1ccc(F)cc1
[1]
  outcome: inactive
[2]
  outcome: inactive

## C[C@H]1CCCCO[C@@H](CN(C)C(=O)Nc2ccccc2)[C@@H](C)CN([C@@H](C)CO)C(=O)c2cc(NC(=O)NC3CCCCC3)ccc2O1
[1]
  outcome: inactive
[2]
  outcome: inactive

## Cc1ccc(S(=O)(=O)N(C)C[C@H]2Oc3cc(Br)ccc3S(=O)(=O)N([C@H](C)CO)C[C@H]2C)cc1
[1]
  outcome: inactive
[2]
  outcome: inactive

## C[C@H](CO)N1C[C@H](C)[C@H](CN(C)C(=O)Nc2ccc3c(c2)OCO3)OCCCC[C@H](C)Oc2ccc(NC(=O)C3CCCCC3)cc2C1=O
[1]
  outcome: inactive
[2]
  outcome: inactive

## CCOc1ccc(C(=O)Nc2nnc(SCC(=O)NCC3CCCO3)s2)cc1 (configuration not stated)
[1]
  outcome: inactive

## COc1ccc(S(=O)(=O)N(C)C[C@@H]2OCCCC[C@H](C)Oc3ccc(NS(=O)(=O)c4ccc(F)cc4)cc3C(=O)N([C@@H](C)CO)C[C@@H]2C)cc1
[1]
  outcome: inactive

## Cn1nnnc1SCC(=O)N1CCN(C(=O)c2ccco2)CC1
[1]
  outcome: inactive
[2]
  outcome: inactive

From PubChem BioAssay
